{
  "source": "PubChem BioAssay AID1730",
  "about": "(National Center for Advancing Translational Sciences (NCATS), 2009)",
  "note": "Inconclusive results are not listed. A call without a number means that no potency is given here. The source made the active and inactive calls. The call rests on the fitted dose curve; in most records, active means well fitted inhibition curve with a large enough effect; inconclusive means small, poorly fitted or top-dose-only effect; inactive means no such curve, though single readings can be large or run the other way.",
  "data": [
    {"assay": "Counterscreen Assay for Inhibitors of the ERK Signaling Pathway using a Homogeneous Screening Assay", "conditions": "AlphaScreen bead counterscreen in cell lysate, 5 h; series mostly up to 45.6 µM", "outline": "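HEK293 cells (2000/well, 1% FBS) treated with compound up to 46 uM for 30 min at 37C, 25 nM vasopressin 5 min, then lysed. AlphaScreen counter-screen with biotinylated rabbit IgG; normalised to DMSO and 25 nM IgG, AC50 from Hill fits.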", "values": [
      {"smiles": "Fc1ccc(Nc2ncnc3sc4c(c23)CCC4)cc1", "Potency": "inactive"},
      {"smiles": "CCN(C1CCCCC1)S(=O)(=O)c1ccc(S(=O)(=O)NCc2ccncc2)cc1", "Potency": "inactive"},
      {"smiles": "C=C[C@@]1(C)CC(=O)[C@@]2(O)[C@@]3(C)[C@@H](O)CCC(C)(C)[C@@H]3[C@H](OC(=O)CCN(C)C)[C@H](OC(C)=O)[C@@]2(C)O1", "Potency": "inactive"},
      {"smiles": "COc1ccc(C(=O)OC(COc2ccccc2)Cn2ccnc2)cc1", "note": "(stereo not given)", "Potency": "inactive"},
      {"smiles": "COc1cc2ncnc(Nc3cccc(Cl)c3)c2cc1OC", "Potency": "inactive"},
      {"smiles": "c1ccc(Oc2nc(NCc3ccco3)nc(NCc3ccco3)n2)cc1", "Potency": "inactive"},
      {"smiles": "COc1cc(C(=O)Nc2nc(-c3cccs3)cs2)cc(OC)c1OC", "Potency": "inactive"},
      {"smiles": "Cc1nc2ccccc2nc(=O)c1NNc1ccccc1", "Potency": "inactive"},
      {"smiles": "N#CC(C#N)=C1C=CC=CN1/C(=C\\c1ccco1)C(=O)c1ccc(Cl)cc1", "Potency": "inactive"},
      {"smiles": "CCCCOc1cc(CC2CNC(=O)N2)ccc1OC", "note": "(stereo not given)", "Potency": "inactive"},
      {"smiles": "Cc1noc(NS(=O)(=O)c2ccc(NC(=O)COc3ccc(Cl)cc3Cl)cc2)c1C", "Potency": "inactive"},
      {"smiles": "O=c1cc(-c2ccc(O)cc2)oc2cccc(O)c12", "Potency": "inactive"},
      {"smiles": "CS(=O)(=O)CCNCc1nc(-c2ccc3ncnc(Nc4ccc(OCc5cccc(F)c5)c(Cl)c4)c3c2)cs1", "Potency": "inactive"},
      {"smiles": "Cc1cc(-c2ccccc2)n(-c2cc(N/N=C/c3ccccc3O)ncn2)n1", "Potency": "inactive"},
      {"smiles": "CC(C)Cn1c(N)c(C(=O)CSc2ccc3c(c2)OCCO3)c(=O)n(C)c1=O", "Potency": "inactive"},
      {"smiles": "CCCCC[C@H](O)C=C[C@H]1[C@H](O)CC(=O)[C@H]1CCCCCCC(=O)O", "Potency": "inactive"},
      {"smiles": "COc1ccc(C(=O)c2ccc(Cl)c([N+](=O)[O-])c2)cc1", "Potency": "inactive"},
      {"smiles": "COc1ccc(N=C2C(=Nc3ccc(OC)cc3)N(c3ccc(OC)cc3)C(=S)N2C)cc1", "Potency": "4.47 µM (active)"},
      {"smiles": "Nc1nc2c3ccccc3nc(C3CC3)n2n1", "Potency": "inactive"},
      {"smiles": "COc1ccc(-c2n(CC(=O)OC3CC(C)CCC3C(C)C)c3ccccc3[n+]2C)cc1", "note": "(stereo not given)", "Potency": "inactive"},
      {"smiles": "Cn1nc(-c2ccc(Cl)cc2)nc2c(=O)n(C)c(=O)nc1-2", "Potency": "inactive"},
      {"smiles": "O=C(c1cccs1)c1no[n+]([O-])c1C(=O)c1cccs1", "Potency": "inactive"},
      {"smiles": "CCCNc1ncnc2sc(C)c(C)c12", "Potency": "inactive"},
      {"smiles": "Cn1c(=O)cc(Nc2ccccc2)c2c(=O)n(-c3ccccc3)c(=O)n(-c3ccccc3)c21", "Potency": "inactive"},
      {"smiles": "COc1cc(C2CC(=O)c3c([nH]c(C(=O)OCCOC(C)C)c3C)C2)cc(OC)c1OC", "note": "(stereo not given)", "Potency": "inactive"}
    ]}
  ]
}
